# Reference: the supplement of paper PMC6555819
# Test system: LXRb homodimer (NR concentration 270 nM)
# Assay: PBM binding z-score (relative to random genomic background probes); higher = stronger binding; sequences stand for … in GC…GCGATTGACAGCGTAGAATGAAGG
# Summary of the method: (§1)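 Scanned fluorescence from custom Agilent 4×180K protein-binding microarrays was regression-normalized. Binding z-scores use random background probes as reference. Ligand-free nuclear receptor dimers were incubated on the arrays for 1 h and detected with antibodies against each partner (one per run).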
row,Sequence,PBM binding z-score
1,TCGAGTAGGTTACCAATGAGGCATTCAGCTTTCT,-1.38
2,CCTAGTTGGTGAAGGTCACACACGCTATAGGTAC,0.755
3,CCTCGGAGGCCAACAGGAGGTCAGAGCTGCCAGA,-0.663
4,CCTACTGGGCCAAAGGTCATTGAATCCAATGCTC,0.849
5,AGTCAACGTTCACTAGGTAACGTAAGATTCAGCT,0.00206
6,ACTATTAGTTGAGACGAGGGCAACCGATAGGTTG,0.0471
7,GCATATAGTTAATACAAGGTGAAAGTCCGATTGT,-0.202
8,TCTAGTTGGTCATAGGTCACACACTCGAAATGCG,1.25
9,TGTCAAAGTTCAAAGGTAACGTAAGTATCCACAC,2.02
10,CCTTACGGGTCACTAACAGGTTATAGCATTTGGA,0.319
11,CGAACTAGGTCAAGGACAGAGAATCTCCGCACGC,-0.37
12,GGAACGAGGGCAAAGTTGATACCATCTGTCGACG,-0.157
13,ATCGAAAGGTCGAAGGTGGGTATACCCACCCGAA,0.437
14,TAGCCTAGGTCATTCACGGGCCAGTATAGAAAGC,0.779
15,AATACAGGGTCATCGTAGGACAGAGTACGCACAG,1.66
16,TCATATAGTTAAACAGGTGAAAGTCCGTAAGTTA,0.356
17,CCAGACACGTGAGAAGGTAACTCAGCCTCGATTA,-0.11
18,CATCCAAGGTCAATGCTAGGTCAGTGAAAGCATT,1.77
19,CCTACGGGGCCATCAGGTCATTGATATCAACGTT,-0.245
20,CCTACTGGGCCAATGGTCATTGATTCCAATGCTC,-0.674

row,Sequence,PBM binding z-score
1,AATACAGGGTCATCGTAGGCCAGAGTGCGCACAG,1.07
2,ATCTCTACGTAACCAAGTTCAGTGAATGCCGAAC,1.1
3,TATACAGGGTCAAAGGCCAGAGGACGAATGTCGA,2.59
4,TGAATGAGATTAAAGATCAGGGAACGTGGCGTCG,-0.389
5,GATACAGGGTCAGCTAGAGGCCAGAGAATGGAAA,-0.535
6,ATACCAAGGTGATCGTGAGCTCGTTGATACTAAC,-0.116
7,CAAACTAGGTCAACGGAAGGTCAAAGTCCGCATG,1.55
8,CAGCCTAGGTCAGGGCCAGTATGGGAGGAACGTT,-1.05
9,ACAGACCGGTGAGTGAAGGTAACTCAGCTGGACG,-0.849
10,TCTTGTAGATCAACATGAGGTTAAGAAAGATCGA,0.134
11,TAGCCTCGGTCATGGGCCAGTATACCACGCGAAC,-0.572
12,CCTACTGGGCGATCAGGTCATTGATATCAACGTT,-0.539
13,CCATACAGGTGAGAAGGTAACTCAGCCTCGATTA,-0.0623
14,TTACCAAGGTGAAAGGTCGCTGATGCACGCCTTG,-0.623
15,GCGACTGTGGCAAAGCAGGTTACCATAAGGTTGG,-1.38
16,TGAATGAGGTTATACGATCAGGGAACGTTGCAAA,-0.18
17,CCTAGCAGGCCAATCTGGGTCAATCAAGGCTTGA,-1.17
18,GCTTACGGGGCAAAGGTTATAGCATGAATAGAAT,0.208
19,TCTTGTAGATCAACAGGAGGTTAAGGAAGATCGA,-0.341
20,TCAGACAGGTGAAGGTAACTAAGGTACGCAGTCG,-0.0558

# Test system: PPARa:RXRa (NR concentration 270 nM, RXRa partner concentration 90 nM)
# Assay: as above
# Summary of the method: as §1
row,Sequence,PBM binding z-score
1,TCGAGTAGGTTACCAATGAGGCATTCAGCTTTCT,1
2,CCTAGTTGGTGAAGGTCACACACGCTATAGGTAC,3.66
3,CCTCGGAGGCCAACAGGAGGTCAGAGCTGCCAGA,2.29
4,CCTACTGGGCCAAAGGTCATTGAATCCAATGCTC,6.45
5,AGTCAACGTTCACTAGGTAACGTAAGATTCAGCT,0.525
6,ACTATTAGTTGAGACGAGGGCAACCGATAGGTTG,0.636
7,GCATATAGTTAATACAAGGTGAAAGTCCGATTGT,0.488
8,TCTAGTTGGTCATAGGTCACACACTCGAAATGCG,4.96
9,TGTCAAAGTTCAAAGGTAACGTAAGTATCCACAC,5.9
10,CCTTACGGGTCACTAACAGGTTATAGCATTTGGA,4.89
11,CGAACTAGGTCAAGGACAGAGAATCTCCGCACGC,4.47
12,GGAACGAGGGCAAAGTTGATACCATCTGTCGACG,4.04
13,ATCGAAAGGTCGAAGGTGGGTATACCCACCCGAA,4.28
14,TAGCCTAGGTCATTCACGGGCCAGTATAGAAAGC,3.36
15,AATACAGGGTCATCGTAGGACAGAGTACGCACAG,5.73
16,TCATATAGTTAAACAGGTGAAAGTCCGTAAGTTA,1.7
17,CCAGACACGTGAGAAGGTAACTCAGCCTCGATTA,-0.534
18,CATCCAAGGTCAATGCTAGGTCAGTGAAAGCATT,5.06
19,CCTACGGGGCCATCAGGTCATTGATATCAACGTT,2.46
20,CCTACTGGGCCAATGGTCATTGATTCCAATGCTC,1.86

row,Sequence,PBM binding z-score
1,AATACAGGGTCATCGTAGGCCAGAGTGCGCACAG,5.99
2,ATCTCTACGTAACCAAGTTCAGTGAATGCCGAAC,0.166
3,TATACAGGGTCAAAGGCCAGAGGACGAATGTCGA,5.98
4,TGAATGAGATTAAAGATCAGGGAACGTGGCGTCG,0.409
5,GATACAGGGTCAGCTAGAGGCCAGAGAATGGAAA,4.65
6,ATACCAAGGTGATCGTGAGCTCGTTGATACTAAC,0.174
7,CAAACTAGGTCAACGGAAGGTCAAAGTCCGCATG,5.74
8,CAGCCTAGGTCAGGGCCAGTATGGGAGGAACGTT,2.06
9,ACAGACCGGTGAGTGAAGGTAACTCAGCTGGACG,-0.708
10,TCTTGTAGATCAACATGAGGTTAAGAAAGATCGA,1.62
11,TAGCCTCGGTCATGGGCCAGTATACCACGCGAAC,0.143
12,CCTACTGGGCGATCAGGTCATTGATATCAACGTT,1.44
13,CCATACAGGTGAGAAGGTAACTCAGCCTCGATTA,1.01
14,TTACCAAGGTGAAAGGTCGCTGATGCACGCCTTG,5.25
15,GCGACTGTGGCAAAGCAGGTTACCATAAGGTTGG,0.3
16,TGAATGAGGTTATACGATCAGGGAACGTTGCAAA,2.91
17,CCTAGCAGGCCAATCTGGGTCAATCAAGGCTTGA,3.09
18,GCTTACGGGGCAAAGGTTATAGCATGAATAGAAT,5.38
19,TCTTGTAGATCAACAGGAGGTTAAGGAAGATCGA,1.24
20,TCAGACAGGTGAAGGTAACTAAGGTACGCAGTCG,1.51
